Results filed as inconclusive are left out. A call without a number means that no potency is given here. A number with no mark means an inactive call. Calls of active or inactive are those of the source. The call rests on the fitted dose curve; in most records, active means well fitted curve in the direction sought with a large enough effect; inconclusive means small, poorly fitted or top-dose-only effect, or another doubt; inactive means no such curve, though single readings can be large; an effect the other way counts as inactive or inconclusive.
Tested on: not listed separately
Assay: Primary qHTS for inhibitors of La Crosse Virus (LACV) - induced cell death in SH-SY5Y cells (AID 1508616);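 further: top concentration of the series differs between compounds; higher means more rescue of cells from virus-induced death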
Conditions: SH-SY5Y LACV cytopathicity rescue, ATP luminescence, 6 d; series mostly up to 9.63 µM; activity change: at the top concentration
Summary of the method: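 Cytopathicity rescue screen: compounds pinned onto SH-SY5Y cells, which are then infected with LACV (MOI 0.01) and held 6 days at 37C. Percent activity is scaled between infected DMSO control and uninfected DMSO control.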

Compound	Potency	activity change
Cc1cc(C)c(/C=C2\C(=O)Nc3ccccc32)[nH]1	inactive	–
Cc1ccc(Cl)c(Nc2ccccc2C(=O)O)c1Cl	inactive	–
CCCC(C(=O)OCCN(CC)CC)(c1ccccc1)c1ccccc1	–	-2.62% [at 4.29 µM]
COC(=O)[C@H]1[C@H]2C[C@@H]3c4[nH]c5cc(OC)ccc5c4CCN3C[C@H]2C[C@@H](OC(=O)c2cc(OC)c(OC)c(OC)c2)[C@@H]1OC	inactive	–
CCOC(=O)C1=C(C)NC(C)=C(C(=O)OC)C1c1cccc(Cl)c1Cl (centres undefined)	inactive	–
C[C@]12C=CC(=O)C=C1CC[C@H]1[C@@H]3C[C@@H](O)[C@](O)(C(=O)CO)[C@@]3(C)C[C@H](O)[C@@]12F	inactive	–
COc1cc2c(cc1OC)-c1cc(=Nc3c(C)cc(C)cc3C)n(C)c(=O)n1CC2	inactive	–
CCOC(=O)C1=C(C)NC(C)=C(C(=O)OC)C1c1cccc([N+](=O)[O-])c1 (centres undefined)	inactive	–
CN1C[C@H](C(=O)N[C@]2(C)O[C@@]3(O)[C@@H]4CCCN4C(=O)[C@H](Cc4ccccc4)N3C2=O)C[C@@H]2c3cccc4[nH]cc(c34)C[C@H]21	inactive	–
Cc1nnc(SCC2=C(C(=O)O)N3C(=O)[C@@H](NC(=O)Cn4cnnn4)[C@H]3SC2)s1	inactive	–
OC(CCN1CCCCC1)(c1ccccc1)C1CCCCC1 (centres undefined)	inactive	–
CCNC(=O)N1CCN(CCCC(c2ccc(F)cc2)c2ccc(F)cc2)CC1	inactive	–
CC(C)NCC(O)c1cc(O)cc(O)c1 (centres undefined)	inactive	–
Cc1nc2sccn2c(=O)c1CCN1CCC(=C(c2ccc(F)cc2)c2ccc(F)cc2)CC1	inactive	–
COCCCC/C(=N\OCCN)c1ccc(C(F)(F)F)cc1	inactive	–
COCCOC(=O)C1=C(C)NC(C)=C(C(=O)OC(C)C)C1c1cccc([N+](=O)[O-])c1 (centres undefined)	inactive	–
C[C@]12CC[C@@H]3c4ccc(O)cc4C[C@@H](CCCCCCCCCS(=O)CCCC(F)(F)C(F)(F)F)[C@H]3[C@@H]1CC[C@@H]2O (some centres undefined)	inactive	–

Compound	Potency	activity change
COC(=O)C1=C(C)NC(C)=C(C(=O)OCCN(C)Cc2ccccc2)C1c1cccc([N+](=O)[O-])c1 (centres undefined)	inactive	–
CCCCCN(CCCCC)C(=O)C(CCC(=O)O)NC(=O)c1ccc(Cl)c(Cl)c1 (centres undefined)	inactive	–
CC(=O)Oc1cc(C(C)C)c(OCCN(C)C)cc1C	inactive	–
CCCCOCCOCCOCc1cc2c(cc1CCC)OCO2	inactive	–
O=C1NCN(c2ccccc2)C12CCN(CCCC(c1ccc(F)cc1)c1ccc(F)cc1)CC2	inactive	–
CCN(CC)CCCN(c1ccccc1)C1Cc2ccccc2C1	inactive	–
C[C@H](CS)C(=O)N1CCC[C@H]1C(=O)O	inactive	–
CC(C)COCC(CN(Cc1ccccc1)c1ccccc1)N1CCCC1 (centres undefined)	inactive	–
CO[C@@]1(NC(=O)CSCC#N)C(=O)N2C(C(=O)O)=C(CSc3nnnn3C)CS[C@@H]21	–	24.9%
CNCCC(Oc1ccccc1OC)c1ccccc1 (centres undefined)	–	1.51% [at 4.29 µM]
CN(C)CCCN1c2ccccc2Sc2ccc(C(F)(F)F)cc21	inactive	–
NC(=Nc1ccccc1)Nc1ccccc1	inactive	–
CCN1CCc2nc(N)oc2CC1	inactive	–
CCCN1C[C@H](CSC)C[C@@H]2c3cccc4[nH]cc(c34)C[C@H]21	inactive	–
CC(=O)[C@]1(O)Cc2c(O)c3c(c(O)c2[C@@H](O[C@H]2C[C@H](N)[C@H](O)[C@H](C)O2)C1)C(=O)c1ccccc1C3=O	–	3.9%
CNCCCN1c2ccccc2CCc2ccccc21	–	-4.88% [at 4.29 µM]
CCCOc1ccccc1-c1nc2n[nH]nc2c(=O)[nH]1	–	-3.83%

Target: Calcium and integrin-binding protein 1 (Homo sapiens) (UniProt Q99828)
Sequence (Q99828 whole entry, looked up): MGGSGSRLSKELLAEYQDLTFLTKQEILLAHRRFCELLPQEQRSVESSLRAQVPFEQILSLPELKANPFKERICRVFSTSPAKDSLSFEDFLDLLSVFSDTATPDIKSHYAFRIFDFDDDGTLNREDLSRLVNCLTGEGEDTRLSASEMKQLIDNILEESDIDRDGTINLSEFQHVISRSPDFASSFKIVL
Assay: Validation qHTS for Identification of Calcium Integrin Binding protein 1 (CIB1) Competitor (AID 1508618)
Conditions: CIB1-GST / FITC-alphaIIb peptide fluorescence polarization; series mostly up to 114 µM; activity change, negative = inhibition: at the top concentration
Summary of the method: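 CIB1-GST (1 uM final) in 5 mM HEPES pH 7.4, 125 mM NaCl, 5 mM CaCl2, 0.01% Tween20 was preincubated 15 min at room temperature with compound (up to 114 uM), then FITC-alphaIIb peptide (100 nM) added for 15 min; fluorescence polarization read.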

Compound	activity change, negative = inhibition
CSc1ccc(C(=O)c2[nH]c(=O)[nH]c2C)cc1	0.281%
COC(=O)[C@H]1[C@H]2C[C@@H]3c4[nH]c5cc(OC)ccc5c4CCN3C[C@H]2C[C@@H](OC(=O)c2cc(OC)c(OC)c(OC)c2)[C@@H]1OC	9.43%
COc1cc2c(cc1OC)-c1cc(=Nc3c(C)cc(C)cc3C)n(C)c(=O)n1CC2	3.35%
CCNC(=O)N1CCN(CCCC(c2ccc(F)cc2)c2ccc(F)cc2)CC1	7.21%
CC(C)NCC(O)c1cc(O)cc(O)c1 (centres undefined)	5.75%
COCCCC/C(=N\OCCN)c1ccc(C(F)(F)F)cc1	4.9%
COCCOC(=O)C1=C(C)NC(C)=C(C(=O)OC(C)C)C1c1cccc([N+](=O)[O-])c1 (centres undefined)	-8.19%
C[n+]1cc2c3c(ccc2c2ccc4cc5c(cc4c21)OCO5)OCO3	-0.489%
C[C@]12CC[C@@H]3c4ccc(O)cc4C[C@@H](CCCCCCCCCS(=O)CCCC(F)(F)C(F)(F)F)[C@H]3[C@@H]1CC[C@@H]2O (some centres undefined)	9.09%
CCN(CC)CCCN(c1ccccc1)C1Cc2ccccc2C1	5.73%
CC(C)COCC(CN(Cc1ccccc1)c1ccccc1)N1CCCC1 (centres undefined)	0.817%
CO[C@@]1(NC(=O)CSCC#N)C(=O)N2C(C(=O)O)=C(CSc3nnnn3C)CS[C@@H]21	0.019%
CNCCC(Oc1ccccc1OC)c1ccccc1 (centres undefined)	3.08%
CC(=O)[C@]1(O)Cc2c(O)c3c(c(O)c2[C@@H](O[C@H]2C[C@H](N)[C@H](O)[C@H](C)O2)C1)C(=O)c1ccccc1C3=O	-82%
CNCCCN1c2ccccc2CCc2ccccc21	6.32%

Source: PubChem BioAssay (NCATS)
